Structures are written as SMILES. Among all 190,000 compounds or so, about 1,300 (0.68%) were called active. The entries come from a sample that favours actives as a whole. Unmarked numbers belong to inactive results. Cut-off read from the data, not from the text of the source: active = inhibition above about 50%; inactive = the rest.

Inhibition data for 66 compounds are collected here from PubChem BioAssay AID1220 (Sanford-Burnham Center for Chemical Genomics, 2008).

The target in the assay is Mannose-6-phosphate isomerase (Homo sapiens) (UniProt P34949). Put plainly: human PMI inhibitors, high substrate, primary screen, biochemical, fluorescence intensity, high mannose 6-phosphate (AID 1220). As to conditions: recombinant PMI enzyme, coupled fluorescence intensity; at 20 µM; stronger effect = higher value.
Mannose-6-phosphate isomerase (Homo sapiens), sequence (P34949 whole entry, looked up): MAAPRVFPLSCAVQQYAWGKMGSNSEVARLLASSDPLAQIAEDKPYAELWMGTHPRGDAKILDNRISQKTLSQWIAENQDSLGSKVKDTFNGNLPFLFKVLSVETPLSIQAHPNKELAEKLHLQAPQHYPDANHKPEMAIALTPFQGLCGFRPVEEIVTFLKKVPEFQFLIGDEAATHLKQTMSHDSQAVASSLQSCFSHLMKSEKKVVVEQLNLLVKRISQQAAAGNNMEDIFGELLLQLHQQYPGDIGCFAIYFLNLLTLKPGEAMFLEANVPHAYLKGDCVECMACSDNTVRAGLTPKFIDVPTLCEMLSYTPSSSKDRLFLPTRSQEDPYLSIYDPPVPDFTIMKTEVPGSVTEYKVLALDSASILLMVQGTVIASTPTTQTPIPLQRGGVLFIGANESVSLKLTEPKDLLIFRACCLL
Turning to `CCC(CC)N=C1NS(=O)(=O)c2cc([N+](=O)[O-])ccc21`, the inhibition (in general, the relative decrease from the control value, in per cent) was -4.3%. The result for `CCN1CCN(CCOCCOc2ccccc2-c2ccccc2)CC1` reads -4.3%; that for `O=C(NC(=S)Nc1cccc2ncccc12)c1ccco1`, 7.2%. With `CCN1C(=O)c2cccc3c(NC(=O)C(C)(C)C)ccc1c23`, the inhibition is 11.8%.

In the case of `Cc1ccc(C(NC(=O)C(C)C)c2cc([N+](=O)[O-])c3cccnc3c2O)cc1` (stereo unspecified), the inhibition is 53.9% (active). With `O=S(=O)(Cc1ccc(Cl)cc1)NCC1CCCO1` (stereo unspecified) the figure was 14.9%; with `Cc1ccc(-n2c(=S)[nH]c3sc4c(c3c2=O)CCC4)cc1`, 9.7%. The result for `CN(C)CCCCOc1cccc(Br)c1` reads -14%. As for `CC(C)C(=O)NC(c1ccc([N+](=O)[O-])cc1)c1c(O)ccc2ccccc12` (stereo unspecified), the inhibition was 59.5% (active). With `COc1ccc(N2C(=O)C(Cl)=C(N(CCO)Cc3ccccc3)C2=O)cc1` the figure was 3.2%; with `Cc1ccc(NC(=S)N2CCCN(Cc3ccc(F)cc3)C2)c(C)c1`, -3.7%. The result for `CC(=O)N1CCN(C(=S)c2cccc([N+](=O)[O-])c2)CC1` reads -0.6%; that for `CCCSc1nc2c3c(sc2c(=O)[nH]1)CC(C)(CC)OC3` (stereo unspecified), 4.6%.

On to `CCOC(=O)N/C(N)=N/c1nc2ccccc2s1`, for which the inhibition was -3.7%. With `CN(C)C=Nc1ncc2c3ccccc3n(CCN(C)C)c2c1C#N` the figure was 17.9%; with `Cc1cc(C)cc(NC(=S)Nc2ccc3cn[nH]c3c2)c1`, 21.3%. The result for `CNc1oc(-c2ccc(Cl)cc2)nc1C#N` reads 0.9%; that for `COc1cccc(C=NCC(C)N=Cc2cccc(OC)c2O)c1O` (stereo unspecified), 52.3% (active); that for `Cc1ccc(C)c(CN2CCNC2=O)c1`, -0.9%.

`Cc1cnc(C(=O)OCC(=O)N2CCN(C(=O)c3ccco3)CC2)cn1`: the inhibition was 6.1%. Regarding `CCCCC(CC)Cn1c2nc3ccccc3nc2c2c(=N)oc(C)nc21` (stereo unspecified), the inhibition is -4.2%. Regarding `CC(C)(C)[C@H]1C=C(C(=O)N2CCN(Cc3ccc4c(c3)OCO4)CC2)O[C@@H](OCc2ccc(CO)cc2)C1`, the inhibition is 2.7%. As for `O=C(NC1CCCc2ccccc21)c1ccc(CNc2c(N3CCOCC3)c(=O)c2=O)cc1` (stereo unspecified), the inhibition was -6.9%. The result for `COc1ccc2ccccc2c1C(=O)/C=C\c1ccoc1` reads 50% (active). With `O=C(NC(=S)NCCCN1CCOCC1)c1cccc2ccccc12` the figure was 1%; with `COc1ccc(/C=C/C(=O)c2ccc(OC)cc2OC)cc1`, 2.1%. In the case of `CC1CCCCC1N1CCN(C(=O)c2cccc(F)c2)CC1` (stereo unspecified), the inhibition is -10.5%. With `CCOC(=O)c1c(C)[nH]c(C)c1C(=O)COC(=O)c1ccc(Cl)c(S(N)(=O)=O)c1` the figure was -8.6%; with `CN1CCC(=NOc2ccc([N+](=O)[O-])cc2)CC1`, -6.9%; with `O=C(c1ccc(N2CCOCC2)cc1[N+](=O)[O-])N1CCOCC1`, 7.3%. The result for `CCOC(=O)C(NC(=O)Nc1ccc(O)cc1)(c1ccccc1)C(F)(F)F` (stereo unspecified) reads 50.4% (active); that for `CCCC[n+]1ccn(C2=C([O-])c3ccccc3C(=O)/C2=N\S(=O)(=O)c2ccccc2)c1`, 46.3%.

Consider `O=C(CN1N=C(c2ccc(Cl)cc2)CCC1=O)NCc1cccs1`, for which the inhibition was 59.2% (active). The result for `COc1ccc(/C(C)=N\NS(=O)(=O)c2ccccc2)cc1OC` reads 4.4%; that for `CCn1c(SCC(=O)N2CCN(S(=O)(=O)c3ccccc3)CC2)nnc1-c1cccs1`, -3.1%; that for `CCOC(=O)c1sc2nc(CC(=O)OC)nc(N(C)CCc3ccccn3)c2c1C`, -1.1%. The result for `Cc1ccc(O)c(-c2cc(C(F)(F)F)[nH]n2)c1` reads 3.7%. As for `O=C(Nc1ccccc1N1CCCCC1)c1ccc(-c2cccc(Cl)c2)o1`, the inhibition was 1.7%. With `OCCCc1cn(-c2ccccc2)c2ccccc12` the figure was -13.6%; with `CC1CCC2(CC1)NC(=O)N(NC(=O)CCl)C2=O` (stereo unspecified), -10.3%; with `CC(/C=N\Nc1nnc2c(n1)[nH]c1c(C)cccc12)=C\c1ccco1`, 7%.

In the case of `COc1cc(-c2n[nH]c(=S)n2-c2cc(C(F)(F)F)ccc2Cl)cc(OC)c1OC`, the inhibition was 8.8%. The result for `CN(C)CCCN(C(=O)CCOc1ccccc1)c1nc2c(F)cccc2s1` reads 54.4% (active). The result for `COc1ccc(N/C(C)=C/C(=O)c2ccccc2)cc1` reads 14.3%; that for `COC(=O)COc1c(Cl)cc(Cl)c2ccc(C)nc12`, 10.1%; that for `C/C(CC(=O)N1CCN(C=O)CC1)=N\NC(=O)c1ccc(Cl)cc1`, 3.6%. Take `COc1ccc(/C(C)=N/NC(=O)C2CC2)cc1`: the inhibition is -2.9%.

With `Cc1cc(N2CCN(C)CC2)nc2ccc(NC(=S)N3CCN(c4ccc(F)cc4)CC3)cc12`, the inhibition is 29.1%. With `Nc1nc(SCC(=O)NCc2ccccc2)[nH]c(=O)c1NC(=O)c1ccccc1F` the figure was 9.7%. With `C=CCSC1=N/C(=C\c2ccc(C)o2)C(=O)S1` the figure was 7.9%; with `COCCCNCC1C(Oc2ccc(Cl)cc2)C(=O)N1c1ccccc1C` (stereo unspecified), -5.6%; with `Cc1cccc(N2CCN(C(=O)c3ccc(CNc4c(N5CCC(C)CC5)c(=O)c4=O)cc3)CC2C)c1` (stereo unspecified), 4.9%.

In the case of `NC(Cc1c[nH]c2ccccc12)C(=O)NCc1ccco1` (stereo unspecified), the inhibition is 55.4% (active).

For `Cn1c(CN2CCOCC2)c(C#N)c2ccccc21`, the inhibition is 3%.

For the compound `CN(C)S(=O)(=O)c1cccc(NC(=S)Nc2cc(Cl)cc(Cl)c2)c1`, the inhibition was -6.4%. In the case of `Cn1c2c(c(=O)n(C)c1=O)[C@@]1(C(=O)Nc3ccccc31)C(C#N)=C(N)O2`, the inhibition was 54.6% (active). The result for `CCOc1ccccc1NC(=O)CN(c1ccc(OC)cc1OC)S(=O)(=O)c1ccccc1[N+](=O)[O-]` reads -0.9%.

`O=C(NC1=NCCS1)c1ccccc1OCc1ccc(F)cc1`: the inhibition was 1.4%. The result for `O=C(COc1ccc2ccccc2c1)Nc1ccc2c3c(cccc13)CC2` reads -1.8%; that for `O=C(C1=C[C@@H](c2ccc(C(F)(F)F)cc2)C[C@@H](OCCCCO)O1)N1CCOCC1`, -1.4%. With `CCN1CCN(C(C(=O)NC2CCCC2)c2cc3c(cc2[N+](=O)[O-])OCO3)CC1` (stereo unspecified) the figure was 46.2%; with `O=C(Cc1ccc(Cl)cc1)N/N=C/c1cccs1`, 15.1%; with `CC1CCN(S(=O)(=O)c2ccc(NC(=S)NC(=O)c3ccc(Cl)cc3)cc2)CC1`, -6.2%. With `O=C(CNc1ccccc1)NNC1=NCCC1` the figure was 14.8%; with `O=C1CN(C(=O)c2cc(Br)c(Br)s2)c2ccccc2N1`, 61.5% (active); with `Cn1c(=S)n(/N=C/c2ccc3c(c2)OCO3)c2ccccc21`, -3.6%.
